PubChem BioAssay (NCI)
About 79,000 compounds went through this panel and 15% of them were active in at least one assay; those are over-represented in the sample as a whole. Cut-off read from the data, not from the text of the source: active = growth inhibition above about 70%; inactive = the rest.

Legend:
[1] = NCI Yeast Anticancer Drug Screen. Data for the rad50 strain (AID 155);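 note: 0% = growth of vehicle-only cultures of the same strain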; conditions: S. cerevisiae rad50 strain growth inhibition; at 50.0 µM; active compounds read high
In short: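 Vehicle-treated cultures provide the reference for the growth inhibition reported for compound-exposed, repair-deficient yeast.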

[2] = NCI Yeast Anticancer Drug Screen. Data for the mec2-1 strain (AID 157); conditions: S. cerevisiae mec2-1 strain, at 50.0 µM, active compounds read high
In short: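 Cells of the genetically defined mec2-1 yeast strain are incubated with test compound. Inhibition of growth is calculated against vehicle-treated controls.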

[3] = NCI Yeast Anticancer Drug Screen. Data for the sgs1 mgt1 strain (AID 161);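 note: 0% = growth of cultures given vehicle only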; conditions: S. cerevisiae sgs1 mgt1 strain, at 50.0 µM, active compounds read high
In short: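 Inhibition of yeast growth, normalised to vehicle-treated controls, is reported for a strain bearing genetic alterations in DNA damage repair.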

[4] = NCI Yeast Anticancer Drug Screen. Data for the cln2 rad14 strain (AID 165);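 note: 0% = growth equal to vehicle treated cultures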; conditions: S. cerevisiae cln2 rad14 strain, at 50.0 µM, active compounds read high
In short: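 The screen exposed genetically defined yeast (cln2 rad14) to test compounds and scored growth inhibition relative to vehicle-treated controls.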

[5] = NCI Yeast Anticancer Drug Screen. Data for the bub3 strain (AID 167); conditions: S. cerevisiae bub3 mutant strain, at 50.0 µM, active compounds read high
In short: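 Mutant yeast screening strain plus compound; vehicle-treated cultures serve as the 0% inhibition reference.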

[6] = NCI Yeast Anticancer Drug Screen. Data for the mlh1 rad18 strain (AID 175); conditions: S. cerevisiae mlh1 rad18 strain growth inhibition; at 50.0 µM; active compounds read high
In short: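 Compound-treated yeast growth, normalised to vehicle controls. Strain bears defined DNA repair mutations.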

Measured: growth inhibition

CCCNCc1cccc2ccnc(C)c12
inactive: [1] 40.9% | [2] 9.6% | [3] 0.45% | [4] 17.6% | [5] 15.9% | [6] 28.6%

N#Cc1ccc(CSC2=C(c3ccc(Cl)cc3)S/C(=C3\SC(SCc4ccc(C#N)cc4)=C(c4ccc(Cl)cc4)S3)S2)cc1
inactive: [1] -16.8% | [2] -15.3% | [3] -19.9% | [4] 7.7% | [5] -8.4% | [6] -25.9%

CS(=O)(=O)CCC(Nc1ccc([N+](=O)[O-])cc1[N+](=O)[O-])C(=O)O (stereo unspecified)
inactive: [1] 4.7% | [2] 6.1% | [3] 22.1% | [4] 4.25% | [5] 5.6% | [6] -11.7%

O=C(O)CCC(NC(=O)CCC(NC(=O)OCc1ccccc1)C(=O)OCc1ccccc1)C(=O)OCc1ccccc1 (stereo unspecified)
inactive: [1] -13.1% | [2] -31.5% | [3] -10.6% | [4] 9.2% | [5] 5.4% | [6] -10.8%

Cc1ccc(SS(=O)(=O)c2ccc([N+](=O)[O-])cc2)cc1
inactive: [1] 13.9% | [2] 12.4% | [3] 9.3% | [4] -29.4% | [5] -5.45% | [6] 16.6%

COC(=O)C(/C(=N/N)C(=O)Nc1cccc(O)c1)c1nc2ccccc2[nH]c1=O (stereo unspecified)
inactive: [1] -39.1% | [2] -7.65% | [3] -42% | [4] -15.2% | [5] -39.1% | [6] -34.4%

CCOC(=O)CC(=O)c1sc(SC)c(C#N)c1N
inactive: [1] -8% | [2] -9.6% | [3] -10.2% | [4] -2% | [5] 1.6% | [6] 1.6%

O=C(O)c1cccnc1Cl
inactive: [1] 10.2% | [2] -3.5% | [3] -9.9% | [4] 14.4% | [5] 4.15% | [6] -4.45%

CN1c2ccc(C3N(C(=O)C(F)(F)F)C=CN3C(=O)C(F)(F)F)cc2Sc2cc(C3N(C(=O)C(F)(F)F)C=CN3C(=O)C(F)(F)F)ccc21
inactive: [1] -3.65% | [2] 1.15% | [3] -2% | [4] -6.9% | [5] 1.05% | [6] 19.9%

O=C1CCCC(CCc2ccccc2)O1 (stereo unspecified)
inactive: [1] 5.45% | [2] -4.05% | [3] 1.3% | [4] -8% | [5] -37.1% | [6] -7.9%

Clc1cccc2[nH]c(-c3ccncc3)nc12
inactive: [1] -18.1% | [2] -15.1% | [3] -15.4% | [4] -10.8% | [5] 2.95% | [6] -5.75%

Oc1ccccc1C1N=NC2=C(CCCC2)N1O (stereo unspecified)
inactive: [1] -12.9% | [2] -26.4% | [3] -2.5% | [4] -12.1% | [5] 21.9% | [6] -7.15%

CCN(CC)Cc1ccccc1COC(=O)c1cccc(Cl)c1
inactive: [1] 19.6% | [2] 3.7% | [3] 10.9% | [4] 15.8% | [5] -5.9% | [6] 26.1%

NC(=O)CC(N)C(N)=O (stereo unspecified)
inactive: [1] -8.25% | [2] -33.1% | [3] -47.8% | [4] 13.2% | [5] -18.3% | [6] -3.25%

COc1ccc(C(=C(I)c2ccccc2)c2ccc(OC)cc2)cc1
inactive: [1] -31.6% | [2] -26.4% | [3] -11.4% | [4] -15.9% | [5] -25.4% | [6] -18.9%

C/C(CCC1CCCCC1)=N/NC(N)=O
inactive: [1] 14.6% | [2] 15.8% | [3] 5.25% | [4] 14.7% | [5] 12.7% | [6] -18.4%

COc1cccc(C2SCC(=O)N2c2nncs2)c1OC (stereo unspecified)
inactive: [1] -34.8% | [2] 6% | [3] 9.95% | [4] 8.3% | [5] 2.6% | [6] -9%

CC(O)C(=O)N1CCCCC1 (stereo unspecified)
inactive: [1] 13.7% | [2] 9.5% | [3] -3.95% | [4] -8.35% | [5] 10.6% | [6] -23.1%

O/N=C(/c1ccccc1)C1CCCCC1
inactive: [1] 20.7% | [2] -1.05% | [3] 13% | [4] -0.15% | [5] -8.5% | [6] 10.3%

O=C1C(/C=N\C(=S)NCc2ccccc2)=C(O)c2ccccc21
inactive: [1] -31.9% | [2] -30.2% | [3] -27.1% | [4] 15.7% | [5] -3.45% | [6] -7.05%

COc1ccc(/C(C#N)=C/c2ccc(N(C)CCC#N)cc2)cc1
inactive: [1] 28.2% | [2] -24.1% | [3] 24.2% | [4] -8.75% | [5] 15.2% | [6] 24.5%

CC(=O)c1ccc(OCc2ccccc2)c(OCc2ccccc2)c1
inactive: [1] 2.45% | [2] 0.8% | [3] 22.8% | [4] 10.9% | [5] 22.1% | [6] 11.2%

Cn1nc(Br)c(=O)n(C)c1=O
inactive: [1] -17.9% | [2] -11.1% | [3] -14.8% | [4] -3.15% | [5] 1.7% | [6] -10.4%

O=C(NCCCCNCCCNC(=O)c1ccc([N+](=O)[O-])cc1)c1ccc([N+](=O)[O-])cc1
inactive: [1] -5.5% | [2] 4.1% | [3] -11.1% | [4] -26.3% | [5] 4.4% | [6] -11.4%

O=C1C2=C(Nc3cc([N+](=O)[O-])ccc3N2)OC1c1ccc(Cl)cc1Cl (stereo unspecified)
inactive: [1] -2.35% | [2] 23.4% | [3] 5.2% | [4] 10.7% | [5] -7% | [6] 13.2%

COc1cc(C)oc(=O)c1
inactive: [1] -6.1% | [2] 6.15% | [3] -2.45% | [4] -16.6% | [5] 8.1% | [6] 3.3%

O=C(O)CCc1ccc([N+](=O)[O-])cc1Cl
inactive: [1] 5.8% | [2] 4.95% | [3] 7.3% | [4] -24.6% | [5] -17.4% | [6] -0.4%

Cc1ccc(-c2n[nH]c(CC#N)n2)cc1
inactive: [1] 5.55% | [2] 1.6% | [3] -4.6% | [4] -12.7% | [5] -1.55% | [6] 18.7%

CC(CC(C(=O)N(C)C)(c1ccccc1)c1ccccc1)[N+](C)(C)[O-] (stereo unspecified)
inactive: [1] 5.5% | [2] 17.4% | [3] 0.1% | [4] 11.9% | [5] 13.3% | [6] 3.8%

C[CH2][Sn]([CH2]C)([O][P+](=O)C[Si](C)(C)c1ccccc1)[O][P+](=O)C[Si](C)(C)c1ccccc1 (stereo unspecified)
inactive: [1] 3.8% | [2] 29.6% | [3] 12.7% | [4] -3.55% | [5] -3.35% | [6] 17.9%

O=P(O)(O)OC1OC(n2cnc3c(NCc4ccc(F)cc4)ncnc32)C(O)C1O (stereo unspecified)
inactive: [1] 0.3% | [2] 2.3% | [3] -13.1% | [4] -18.2% | [5] 2% | [6] -25.7%

NC(=O)NC(=O)NCc1ccccc1
inactive: [1] -1.35% | [2] 0.35% | [3] -12.8% | [4] -7.65% | [5] 6.6% | [6] -4.9%

CCCCOC(=O)C(N)Cc1ccccc1 (stereo unspecified)
inactive: [1] -20.4% | [2] -2.3% | [3] -5.65% | [4] -44.5% | [5] 23.6% | [6] -22.2%

C=C(Nc1ccc(OC)cc1OC)C(=O)Cc1cccc[n+]1[O-]
inactive: [1] 6.25% | [2] -2.45% | [3] -10.5% | [4] -2.4% | [5] -3.4% | [6] -8.8%

CCOC(=O)CN=c1nc(SC)sc2c(C(=O)OCC)nc(Sc3ccccc3)n12
inactive: [1] 1.25% | [2] -7.25% | [3] 1.55% | [4] 13.6% | [5] -11.4% | [6] 8.65%

CCOC(=O)c1sc(SC)nc1NC(=O)c1ccc(OC)cc1
inactive: [1] 24.6% | [2] 21.7% | [3] -31.6% | [4] 17.2% | [5] 2.1% | [6] 19.1%

O=C([O-])c1cc(I)cc(I)c1[OH2+].O=C([O-])c1cc(I)cc(I)c1[OH2+].[Mn+2]
inactive: [1] -1.55% | [2] -19.4% | [3] -6.2% | [4] -23.7% | [5] -46% | [6] 5.8%

CCOc1ccc(/C=N/O)cc1OCC
inactive: [1] -0.3% | [2] -10.1% | [3] -10.2% | [4] -25.6% | [5] -2.1% | [6] -2.6%

CCCCCCCC(=O)NN
inactive: [1] -20.9% | [2] -27.6% | [3] -12.9% | [4] -4.7% | [5] -11.9% | [6] 10.3%

Cc1ccc(Cl)c(NC(=O)C(=O)C(C(=O)c2ccncc2)C2OC(=O)c3ccccc32)c1 (stereo unspecified)
inactive: [1] -14.6% | [2] -26.1% | [3] -37.1% | [4] 6.45% | [5] -5.85% | [6] -17.9%

Cc1ccc2c(c1)SC(c1cc3c(cc1Br)OCO3)S2 (stereo unspecified)
inactive: [1] -10.7% | [2] -22.1% | [3] 4.65% | [4] 34.9% | [5] 32.5% | [6] -18.4%
